{
  "source": "PubChem BioAssay AID1779",
  "about": "(Sanford-Burnham Center for Chemical Genomics, 2009)",
  "note": "In all, about 290,000 compounds went through this assay and about 160 (0.055%) were called active. Only a selection was taken, and actives are over-represented in it overall. Unmarked numbers belong to inactive results. No stated cut-off is given here; in the data, active means inhibition above about 50%; inactive means the rest.",
  "data": [
    {"molecular_target": "Tyrosine-protein phosphatase non-receptor type 22 (Homo sapiens) (UniProt Q9Y2R2)", "sequence (Q9Y2R2 whole entry, looked up)": "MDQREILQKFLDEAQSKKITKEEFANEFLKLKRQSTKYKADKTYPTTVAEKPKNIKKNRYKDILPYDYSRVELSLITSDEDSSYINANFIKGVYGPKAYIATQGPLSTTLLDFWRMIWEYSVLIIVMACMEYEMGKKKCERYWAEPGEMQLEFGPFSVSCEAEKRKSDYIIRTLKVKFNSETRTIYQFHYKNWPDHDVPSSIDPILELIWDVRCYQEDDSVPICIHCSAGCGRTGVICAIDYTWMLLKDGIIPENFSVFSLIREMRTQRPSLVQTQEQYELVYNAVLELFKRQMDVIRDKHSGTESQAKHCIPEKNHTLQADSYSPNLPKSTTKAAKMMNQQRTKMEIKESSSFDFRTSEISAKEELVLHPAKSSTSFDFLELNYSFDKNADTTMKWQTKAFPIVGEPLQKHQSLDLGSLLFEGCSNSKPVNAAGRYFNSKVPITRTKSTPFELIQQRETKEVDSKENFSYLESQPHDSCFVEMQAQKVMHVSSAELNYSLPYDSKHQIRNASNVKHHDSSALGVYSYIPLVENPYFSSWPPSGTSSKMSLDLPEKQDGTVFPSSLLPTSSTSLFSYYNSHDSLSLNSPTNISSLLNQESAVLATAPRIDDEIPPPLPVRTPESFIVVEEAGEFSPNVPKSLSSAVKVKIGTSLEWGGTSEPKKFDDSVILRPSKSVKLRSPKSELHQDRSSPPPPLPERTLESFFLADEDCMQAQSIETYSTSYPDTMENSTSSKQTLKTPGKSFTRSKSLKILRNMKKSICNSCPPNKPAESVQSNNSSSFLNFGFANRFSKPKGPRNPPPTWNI", "experiment": "PTPN22 lymphoid phosphatase activity blockers – biochemical, fluorescence intensity, uHTS (AID 1779);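 further: plate controls were vehicle with enzyme for no effect and no enzyme for full effect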", "details": "recombinant LYP phosphatase, at 11.5 µM, stronger effect = higher value", "values": [
      {"smiles": "N/C(=N\\N=C\\c1ccc2c(c1)OCO2)SC1CC(=O)N(c2ccc(C(=O)O)cc2)C1=O", "note": "(centres undefined)", "inhibition": "70% (active)"},
      {"smiles": "COc1cccc(NS(=O)(=O)c2ccc3c(c2)C2C=CCC2C(c2ccc(C(=O)O)cc2)N3)c1", "note": "(centres undefined)", "inhibition": "16.1%"},
      {"smiles": "COc1ccc(/C=C2\\SC(=S)N(CCCC(=O)Nc3ccc(C(=O)O)cc3)C2=O)cc1OC", "inhibition": "-1.9%"},
      {"smiles": "CN1CCN(c2ccccc2NC(=O)Cc2ccc(Cl)cc2)CC1", "inhibition": "-9.1%"},
      {"smiles": "CS(=O)(=O)N1CCc2ccc(NC(=O)C3CCCO3)cc2C1", "note": "(centres undefined)", "inhibition": "73.9% (active)"},
      {"smiles": "O=C(Cc1ccc(Cl)cc1Cl)NC1CCCCCC1", "inhibition": "-4.7%"},
      {"smiles": "CCSc1nnc(NC(=O)C2CCCCC2C(=O)O)s1", "note": "(centres undefined)", "inhibition": "66.2% (active)"},
      {"smiles": "COc1ccc(-c2cc(C(=O)NCCc3ccc(S(N)(=O)=O)cc3)c3ccccc3n2)cc1", "inhibition": "-2.5%"},
      {"smiles": "CCOC(=O)c1cc(-c2cc(OC)c(OC)c(OC)c2)nc2c1c(=O)[nH]c(=O)n2Cc1ccccc1", "inhibition": "-8.7%"},
      {"smiles": "CC(Oc1ccc([N+](=O)[O-])cc1Cl)C(=O)Nc1ccc(C(N)=O)cc1", "note": "(centres undefined)", "inhibition": "-5.5%"},
      {"smiles": "CC(C)(C)c1nc(S(=O)(=O)c2ccc(Cl)cc2)c(N2CCOCC2)o1", "inhibition": "-10.6%"},
      {"smiles": "CCOc1cc(/C=C(\\C#N)C(=O)Nc2cccc(C(=O)O)c2)ccc1OCc1ccccc1Cl", "inhibition": "-2.4%"},
      {"smiles": "Cc1cc(C)nc(NC(=O)c2cc(-c3ccc(C)s3)nc3ccccc23)c1", "inhibition": "79.7% (active)"},
      {"smiles": "c1coc(C2Nc3cccc4cccc(c34)N2)c1", "inhibition": "18.4%"},
      {"smiles": "COc1ccc(C(=O)Nc2cccc(C(=O)N3CCCC3)c2)cc1", "inhibition": "-7.1%"},
      {"smiles": "Cc1cc(NC(=O)COC(=O)COc2ccc(Cl)cc2C)c([N+](=O)[O-])cc1C", "inhibition": "5.9%"},
      {"smiles": "CCCc1cc(-c2n[nH]c(=S)n2CC)cs1", "inhibition": "-1.3%"},
      {"smiles": "COc1ccc2c(OC)cc(=O)n(C)c2c1", "inhibition": "59.6% (active)"},
      {"smiles": "CC(=O)NCCc1cc2ccc(C)c(C)c2[nH]c1=O", "inhibition": "0.4%"},
      {"smiles": "O=C(c1ccccc1)N1CCN(C(=O)c2cccnc2)CC1", "inhibition": "-0.5%"},
      {"smiles": "S=c1[nH]c(-c2ccc(Cl)cc2)cs1", "inhibition": "74.6% (active)"},
      {"smiles": "CC(C)Cn1c(-c2ccco2)n[nH]c1=S", "inhibition": "-1.3%"},
      {"smiles": "Cc1nn(Cc2cccc(C(=O)NC34CC5CC(CC(C5)C3)C4)c2)c(C)c1Br", "inhibition": "94.4% (active)"},
      {"smiles": "CCOC(=O)C1=NN(C(=O)c2cccc(Br)c2)C(O)(C(C)(C)C)C1", "note": "(centres undefined)", "inhibition": "-3.2%"},
      {"smiles": "COc1ccc(CNC(=O)c2cc(-c3ccccc3O)n[nH]2)cc1", "inhibition": "53.5% (active)"},
      {"smiles": "O=C(c1c(F)cccc1F)N1CCC(O)(c2cccnc2)CC1", "inhibition": "-8.4%"},
      {"smiles": "Cc1cccc(NC(=O)CN2CCOCC2)c1C", "inhibition": "-9.5%"},
      {"smiles": "O=C(CN1C(=O)/C(=C2\\SC(=S)N(CCS(=O)(=O)O)C2=O)c2ccccc21)Nc1cccc(Br)c1", "inhibition": "71% (active)"},
      {"smiles": "S=C(NCc1ccccc1Cl)NC1CCCC1", "inhibition": "-7.7%"},
      {"smiles": "O=C(COC(=O)c1cc(-c2cccs2)nn1-c1ccccc1)Nc1ccc(Cl)c([N+](=O)[O-])c1", "inhibition": "2%"},
      {"smiles": "COc1ccc(/C=N\\NC(=O)COc2ccccc2)c(C(=O)O)c1OC", "inhibition": "2.3%"},
      {"smiles": "COc1cc(/C=C2/NC(=O)NC2=O)cc(Br)c1OCc1ccc(C(=O)O)cc1", "inhibition": "26.8%"},
      {"smiles": "COc1cc2c(C#N)c(N3CCCCC3)nc(N)c2c(N)n1", "inhibition": "-1.1%"},
      {"smiles": "COc1cc(/C=C2\\SC(=O)N(Cc3ccc(Cl)cc3)C2=O)cc([N+](=O)[O-])c1O", "inhibition": "33%"},
      {"smiles": "COc1ccc(C(=O)n2ncc(C#N)c2N)cc1", "inhibition": "-0.2%"},
      {"smiles": "O=C(NCc1ccco1)c1ccc2ccccc2n1", "inhibition": "56.3% (active)"},
      {"smiles": "CCOC(=O)c1sc2nc3c(SCCC#N)cc(C(=O)c4cc(F)ccc4O)cn3c(=O)c2c1C", "inhibition": "1.4%"},
      {"smiles": "O=[N+]([O-])c1cc(Cl)cc(/C=N/n2cnnc2)c1O", "inhibition": "3.8%"},
      {"smiles": "Cc1ccc(C(=O)c2no[n+]([O-])c2C(=O)c2ccc(C)cc2)cc1", "inhibition": "-5.8%"},
      {"smiles": "O=C(COC(=O)COc1ccc(Cl)cc1)Nc1ccc(F)c([N+](=O)[O-])c1", "inhibition": "2.2%"},
      {"smiles": "O=C(OC1CCCCC1)c1ccc2c(c1)C1C=CCC1C(C(=O)O)N2", "note": "(centres undefined)", "inhibition": "64% (active)"},
      {"smiles": "CCOC(=O)CC1(NC(=O)c2cc(COc3ccc(F)c(F)c3)on2)CCCCC1", "inhibition": "-5.7%"},
      {"smiles": "CC(=O)/C=C(\\C)NCCNc1c(F)c(F)c(CO)c(F)c1F", "inhibition": "-3.3%"},
      {"smiles": "N#Cc1c(/N=C\\c2ccc(O)c([N+](=O)[O-])c2)sc2c1CCCC2", "inhibition": "7.9%"},
      {"smiles": "COc1ccc(Cl)cc1-c1nc(N)nc(NC2CCCCC2)n1", "inhibition": "58.1% (active)"},
      {"smiles": "COc1ccc2c(-c3ccccc3)cc(N3CCOCC3)nc2c1", "inhibition": "72.7% (active)"},
      {"smiles": "CCOC(=O)CC1(NC(=O)c2cc(COc3cccc(OC)c3)on2)CCCCC1", "inhibition": "4.4%"},
      {"smiles": "Cc1ccc(C)c(CN2C(=O)COc3ccccc32)c1", "inhibition": "-5.6%"},
      {"smiles": "O=C(N/N=C/c1ccccn1)c1ccc(Cl)cc1", "inhibition": "-5.3%"},
      {"smiles": "CC(=O)CCn1cnc([N+](=O)[O-])n1", "inhibition": "-3.7%"},
      {"smiles": "COc1ccc(C(=O)Nc2ccc(Cl)cc2C(=O)NCc2ccco2)cc1OC", "inhibition": "0.7%"},
      {"smiles": "CCn1ncc(/C=N\\NC(=O)COc2cc(C)cc(C)c2)c1C", "inhibition": "-3.6%"},
      {"smiles": "COc1cccc(C2C(C(=O)c3cc4ccccc4o3)=C(O)C(=O)N2c2cc(C)on2)c1", "note": "(centres undefined)", "inhibition": "-8%"},
      {"smiles": "Cc1cc([N+](=O)[O-])ccc1NC(=O)CCC(=O)N1CCCCC1", "inhibition": "-5.2%"},
      {"smiles": "CN1CCN(S(=O)(=O)c2cccc(C(=O)NCCOc3ccccc3F)c2)CC1", "inhibition": "-15.4%"},
      {"smiles": "Cc1ccnc(NCc2c(O)ccc3ccccc23)c1", "inhibition": "-11.3%"},
      {"smiles": "COc1ccc(NC(=S)N(CCN(C)C)C(C)c2ccncc2)cc1Cl", "note": "(centres undefined)", "inhibition": "-7.3%"},
      {"smiles": "CC(C)CC(=O)Nc1ccc(C(=O)CN2CCN(c3ccc(O)cc3)CC2)cc1", "inhibition": "-9.4%"},
      {"smiles": "COc1ccc(C(=O)c2no[n+]([O-])c2C(=O)c2ccc(OC)cc2)cc1", "inhibition": "7.8%"},
      {"smiles": "COc1ccc2cc(C(C)c3nc4ccccc4c(=O)n3N)ccc2c1", "note": "(centres undefined)", "inhibition": "4.5%"},
      {"smiles": "CC12CCC(=O)N1c1ccccc1C(=O)N2c1ccccc1", "note": "(centres undefined)", "inhibition": "66.6% (active)"},
      {"smiles": "CC(C)CNC(=O)C1CCCN(C(=O)NCc2ccccc2)C1", "note": "(centres undefined)", "inhibition": "-8.2%"},
      {"smiles": "CCSc1nnc(NC(=O)C2CCCCC2)s1", "inhibition": "-4.2%"},
      {"smiles": "CCC(=O)NCCc1cc2ccc(C)c(C)c2[nH]c1=O", "inhibition": "1.7%"}
    ]}
  ]
}
